Experiment [1] is described as follows: compounds binding Alexa647 anti-His antibody – biochemical, small-molecule microarray, 635 nm fluorescence, artefact control for SMM control protein annotation, primary screen (AID 1128).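 Also: score merges feature fluorescence with signal-to-noise for each printed compound spot.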 To be noted: higher = more signal.
The subject of experiment [2] is Human papillomavirus type 1a E7 protein (residues 1-88). In words: HPV1a E7 small-molecule binders, primary screen, biochemical, small-molecule microarray, residues 1-88, 635 nm (AID 1129). To be noted: small-molecule microarray binding, fluorescence 635 nm; higher = more signal.
The target in experiment [3] is Focal adhesion kinase 1 (Homo sapiens) (UniProt Q05397). Put plainly: PTK2 protein binding on printed compound slides – biochemical, small-molecule microarray, 635/667 nm fluorescence, BSA, DTT, primary screen (AID 1130).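 Also: composite of spot emission at 667 nm and signal to noise over triplicate slides.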 To be noted: 635 nm fluorescence, higher = more signal.
Experiment [4] deals with Fibrinogen (Alexa647-labelled). In words: Alexa647-fibrinogen binding to printed small molecules – biochemical, small-molecule microarray, 635/667 nm fluorescence, artefact control for SMM control-protein annotation, profiling panel (AID 1131).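 Also: z-score merges 667 nm fluorescence with per-spot signal-to-noise over triplicate slides.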 To be noted: fibrinogen-A647 binding fluorescence, higher = more signal.
Experiment [5] has as its target Follistatin (Homo sapiens) (UniProt P19883). Put plainly: FST protein binding to printed compounds – biochemical, small-molecule microarray, 635/667 nm fluorescence, primary screen (AID 1132). To be noted: 635 nm fluorescence, higher = more signal.
The target of experiment [6] is Fibroblast growth factor 2 (Homo sapiens) (UniProt P09038). In words: basic fibroblast growth factor binding to printed compounds – biochemical, small-molecule microarray, 635/667 nm fluorescence, primary screen (AID 1133). To be noted: FGF2, fluorescence 635/667, higher = more signal.
Experiment [7] is described as follows: JC-1 mitochondrial potential readout, lung cancer cells – cell-based, A549, JC-1 fluorescence, basal, 24 h, 100 nL, profiling panel (AID 1138).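 Also: A549 lung adenocarcinoma cells under basal conditions with no added stimulus; test concentration not given here.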 To be noted: higher = more signal.
The test system of experiment [8] is Lefty1. Put plainly: Lefty1 protein binding to printed compounds – biochemical, small-molecule microarray, 635/667 nm fluorescence, primary screen (AID 1139). To be noted: fluorescence 635/667, higher = more signal.
The subject of experiment [9] is wheat germ agglutinin (Triticum aestivum), Alexa647-labelled. Put plainly: Alexa647-WGA lectin binding to printed small molecules – biochemical, small-molecule microarray, 635/667 nm fluorescence, artefact control for SMM control-protein annotation, profiling panel (AID 1140).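 Also: score merges 667 nm feature emission with signal to noise over triplicate slides.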 To be noted: WGA-A647 binding, 635 nm fluorescence, higher = more signal.
Experiment [10] addresses Luciferin 4-monooxygenase (Photinus pyralis) (UniProt P08659). Put plainly: inhibition of purified Photinus pyralis luciferase – biochemical, luminescence, purified enzyme, 2006 set, primary screen (AID 1141).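 Also: cell-free assay with purified firefly luciferase at 100 ng per well in PBS; test concentration not given here.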 To be noted: purified firefly luciferase, SteadyGlo luminescence, 30 min; higher = more signal, called active from +8 up or from −8 down.
The test system of experiment [11] is Wnt5a (protein binding on small-molecule microarray). In words: small molecules binding Wnt5a protein – biophysical, small-molecule microarray, 635/667 nm fluorescence, primary screen (AID 1142).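 Also: fluorescence read at 667 nm with signal to noise per printed feature.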 To be noted: 635 nm fluorescence, higher = more signal.
A short description of experiment [12]: ATP-based viability of Huh7 replicon cells – cell-based, CellTiter-Glo luminescence, basal, 48 h, cytotoxicity control for HCV replication inhibitor project, primary screen (AID 1143).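 Also: Huh7 hepatoma cells carrying a hepatitis C replication reporter with no stimulus; test concentration not given here.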 To be noted: higher = more signal, called active from +8 up or from −8 down. Background: Replicon systems follow genome replication, usually without infectious particles.
Experiment [13] in a line: Pseudomonas biofilm growth suppression – PAO1 strain, BacTiter-Glo luminescence, LB-PBS, primary screen (AID 1144). To be noted: P. aeruginosa PAO1 biofilm, 12 h, higher = more signal.
Experiment [14] is described as follows: basal CRE-LacZ reporter activity in PC12 – cell-based, unstimulated, primary screen (AID 1145). To be noted: no forskolin, luminescence, 4.5 h, higher = more signal, called active from +8 up or from −8 down.
Experiment [15] is described as follows: forskolin-driven CRE-LacZ activity in PC12 – cell-based, CRE-LacZ reporter, forskolin-stimulated, primary screen (AID 1146).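 Also: PC12 cells with 6xCRE LacZ reporter stimulated by forskolin 10 µM; beta-galactosidase reporter signal reflecting CREB driven transcription.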 To be noted: luminescence, 4.5 h, higher = more signal, called active from +8 up or from −8 down.
For experiment [16], the target named is Streptavidin (Streptomyces avidinii) (UniProt P22629). In words: compounds binding control protein streptavidin – biophysical, small-molecule microarray, 635/667 nm fluorescence, artefact control for SMM compound annotation, primary screen (AID 1147).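 Also: signal reflects streptavidin binding to arrayed compounds as a control protein.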 To be noted: higher = more signal.
Experiment [17] is described as follows: probe aInhba binding on compound microarray – biochemical, small-molecule microarray, 635/667 nm fluorescence, primary screen (AID 1148).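 Also: score merges 667nm spot fluorescence with signal-to-noise for antibody binding to printed compounds.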 To be noted: higher = more signal.
Experiment [18] concerns the target Torsin-1A (Homo sapiens) (UniProt O14656). In words: TOR1A wild-type binding on microarray – cell lysate, small-molecule microarray, lysate, 635/667 nm, primary screen (AID 1149). To be noted: COS7 hTOR1A-WT lysate, 635 nm fluorescence, higher = more signal.
For experiment [19] the target is unchanged. Put plainly: torsin A mutant lysate binding on microarrays – cell lysate, small-molecule microarray, COS7 lysate, 635/667 nm fluorescence, primary screen (AID 1150).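 Also: score pools 667 nm emission and signal to noise measuring lysate protein binding.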 To be noted: COS7 hTOR1A mutant lysate, 635 nm fluorescence, higher = more signal.
Experiment [20] concerns Sonic hedgehog protein (Shh). In words: Sonic hedgehog microarray binding compounds – biochemical, small-molecule microarray, 635/667 nm fluorescence, primary screen (AID 1151).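 Also: Shh protein binding to compounds spotted on small-molecule microarray slides; score combines spot fluorescence intensity with signal-to-noise across triplicate slides.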 To be noted: 635 nm fluorescence, higher = more signal.

The source made the active and inactive calls. Unless noted, no rule for the calls is given here.

Sequence of Focal adhesion kinase 1 (Homo sapiens) (Q05397 whole entry, looked up): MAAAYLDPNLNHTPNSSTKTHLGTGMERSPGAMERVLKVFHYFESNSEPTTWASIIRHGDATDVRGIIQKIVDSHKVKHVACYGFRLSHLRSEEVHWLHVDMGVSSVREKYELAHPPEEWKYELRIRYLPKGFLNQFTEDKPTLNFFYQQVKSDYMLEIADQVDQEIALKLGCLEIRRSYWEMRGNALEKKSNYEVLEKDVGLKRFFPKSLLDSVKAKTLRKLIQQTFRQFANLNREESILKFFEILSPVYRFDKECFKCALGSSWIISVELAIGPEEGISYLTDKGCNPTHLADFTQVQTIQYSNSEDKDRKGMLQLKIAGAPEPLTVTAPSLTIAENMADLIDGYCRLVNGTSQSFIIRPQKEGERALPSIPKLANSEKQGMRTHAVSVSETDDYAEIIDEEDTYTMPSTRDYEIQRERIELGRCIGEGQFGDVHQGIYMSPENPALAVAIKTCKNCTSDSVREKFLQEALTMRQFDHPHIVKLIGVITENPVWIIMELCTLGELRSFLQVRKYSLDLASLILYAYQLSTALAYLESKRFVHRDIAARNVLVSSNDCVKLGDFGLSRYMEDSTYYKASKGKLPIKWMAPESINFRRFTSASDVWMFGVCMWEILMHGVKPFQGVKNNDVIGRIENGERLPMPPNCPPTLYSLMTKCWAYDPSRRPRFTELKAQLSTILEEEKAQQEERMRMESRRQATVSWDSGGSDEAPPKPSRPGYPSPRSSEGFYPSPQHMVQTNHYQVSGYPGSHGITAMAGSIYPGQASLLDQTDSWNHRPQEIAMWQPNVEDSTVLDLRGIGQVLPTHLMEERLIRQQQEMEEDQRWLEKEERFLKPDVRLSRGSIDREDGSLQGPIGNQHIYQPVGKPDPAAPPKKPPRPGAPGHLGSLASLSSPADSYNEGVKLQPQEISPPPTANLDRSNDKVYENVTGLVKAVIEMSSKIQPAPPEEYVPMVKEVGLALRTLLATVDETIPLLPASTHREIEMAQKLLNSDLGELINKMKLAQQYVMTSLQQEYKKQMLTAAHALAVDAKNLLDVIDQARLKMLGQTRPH
Sequence of Follistatin (Homo sapiens) (P19883 whole entry, looked up): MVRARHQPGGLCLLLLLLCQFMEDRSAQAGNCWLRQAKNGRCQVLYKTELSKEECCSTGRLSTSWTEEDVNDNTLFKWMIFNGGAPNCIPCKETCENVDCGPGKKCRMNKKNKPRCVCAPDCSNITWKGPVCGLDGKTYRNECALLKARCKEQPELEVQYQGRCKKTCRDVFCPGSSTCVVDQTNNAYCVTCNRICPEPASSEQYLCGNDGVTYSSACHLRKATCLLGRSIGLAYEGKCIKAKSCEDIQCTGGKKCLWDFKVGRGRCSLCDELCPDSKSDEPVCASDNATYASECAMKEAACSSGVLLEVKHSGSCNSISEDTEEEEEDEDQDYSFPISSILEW
Sequence of Luciferin 4-monooxygenase (Photinus pyralis) (P08659 whole entry, looked up): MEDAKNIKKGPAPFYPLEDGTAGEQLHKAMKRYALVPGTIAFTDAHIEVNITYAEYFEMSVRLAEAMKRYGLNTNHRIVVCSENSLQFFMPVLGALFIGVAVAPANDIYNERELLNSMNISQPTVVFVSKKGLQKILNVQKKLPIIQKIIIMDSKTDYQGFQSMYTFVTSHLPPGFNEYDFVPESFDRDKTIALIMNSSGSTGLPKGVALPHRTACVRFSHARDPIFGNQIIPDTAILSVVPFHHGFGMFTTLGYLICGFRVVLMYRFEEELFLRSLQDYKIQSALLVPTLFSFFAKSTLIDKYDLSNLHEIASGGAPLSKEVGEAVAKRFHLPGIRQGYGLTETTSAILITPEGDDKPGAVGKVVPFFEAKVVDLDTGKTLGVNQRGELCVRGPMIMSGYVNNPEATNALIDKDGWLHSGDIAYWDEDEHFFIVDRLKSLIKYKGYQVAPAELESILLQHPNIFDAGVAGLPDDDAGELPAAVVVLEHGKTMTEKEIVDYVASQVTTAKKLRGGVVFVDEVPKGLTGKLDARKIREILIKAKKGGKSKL
Sequence of Fibroblast growth factor 2 (Homo sapiens) (P09038 whole entry, looked up): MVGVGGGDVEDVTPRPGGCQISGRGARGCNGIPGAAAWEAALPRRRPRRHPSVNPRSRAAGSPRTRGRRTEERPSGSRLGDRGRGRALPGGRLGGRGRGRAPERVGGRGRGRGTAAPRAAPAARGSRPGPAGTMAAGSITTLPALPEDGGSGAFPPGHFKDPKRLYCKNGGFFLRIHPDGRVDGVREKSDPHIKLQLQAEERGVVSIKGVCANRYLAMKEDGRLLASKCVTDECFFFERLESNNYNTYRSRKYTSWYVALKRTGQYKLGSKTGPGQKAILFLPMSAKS
Sequence of Streptavidin (Streptomyces avidinii) (P22629 whole entry, looked up): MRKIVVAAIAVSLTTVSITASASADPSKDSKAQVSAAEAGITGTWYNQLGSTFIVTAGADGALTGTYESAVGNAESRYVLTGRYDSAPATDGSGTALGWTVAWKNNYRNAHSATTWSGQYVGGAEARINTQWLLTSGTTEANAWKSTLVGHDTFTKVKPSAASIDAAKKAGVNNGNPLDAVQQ
Sequence of Torsin-1A (Homo sapiens) (O14656 whole entry, looked up): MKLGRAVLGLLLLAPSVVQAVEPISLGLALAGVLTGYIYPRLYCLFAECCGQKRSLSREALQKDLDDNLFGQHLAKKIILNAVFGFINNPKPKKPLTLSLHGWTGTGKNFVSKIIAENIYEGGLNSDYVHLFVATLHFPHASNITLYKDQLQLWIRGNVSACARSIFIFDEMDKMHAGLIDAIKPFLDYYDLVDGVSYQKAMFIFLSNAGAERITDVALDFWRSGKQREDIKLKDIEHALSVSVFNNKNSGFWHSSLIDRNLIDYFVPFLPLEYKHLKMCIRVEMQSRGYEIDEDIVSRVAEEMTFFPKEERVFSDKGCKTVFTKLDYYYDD

For the molecule `CCN(CC)c1ccc(N2CC=CC34O[C@@H]5/C=C\CCC(C)OC(=O)C5[C@H]3C(=O)N(CCCO)[C@@H]4C2=O)cc1` (stereo not given in full), the composite z-score in experiment [1] was 0.494; in [2], -0.191; in experiment [3], -0.216; in experiment [4] it was -0.892; in [5], -0.247; in experiment [6], -0.615. Moreover, the composite z-score in experiment [8] was -0.784; in experiment [9] it was -0.529; in [11], 0.0023; in experiment [16], -0.946; in [17] it was -0.211; in experiment [18], 1.23. Moreover, the composite z-score in experiment [19] is 2.02; in experiment [20], -0.403. Also, the z-score was 0.881 in experiment [7]; -0.936 (inactive) in experiment [10]; -0.682 (inactive) in experiment [12]; 3.06 (inactive) in experiment [13]; 0.0564 (inactive) in [14]; -0.102 (inactive) in [15].
Regarding `CC(=O)OC[C@H]1O[C@H](CCON=C(C)CCC(=O)OC[C@H]2O[C@H](C#Cc3ccccc3)C=C[C@@H]2Oc2ccc(C)cc2)C=C[C@@H]1OC(C)=O`, the composite z-score in [1] amounted to 0.0004; in [2] it was 0.125; in experiment [3], 0.369; in experiment [4], 0.185; in experiment [5], 0.496; in experiment [6], 0.592. For the same molecule, the composite z-score is 0.802 in [8]; 0.0698 in experiment [9]; 0.0159 in experiment [11]; 0.238 in experiment [16]; -0.231 in experiment [17]; 0.595 in experiment [18]. Also, the composite z-score was determined as 0.139 in experiment [19] and 0.688 in experiment [20]. Moreover, the z-score in [7] is -0.518; in experiment [10] it was 0.54 (inactive); in experiment [12] it was -0.474 (inactive); in experiment [13] it was 0.037 (inactive); in [14] it was 0.894 (inactive); in [15] it was 0.452 (inactive).
Consider `C=CC[C@]1(C(=O)NCc2ccccc2)N=C(c2ccc(OCCCO)cc2)O[C@H]1c1ccccc1`, for which the composite z-score in [1] was -0.158; in experiment [2], 1.22; in [3] it was 0.115; in experiment [4], 0.632; in [5], 0.431; in experiment [6], -0.35. Besides, the composite z-score in [8] is -0.0085; in experiment [9], 0.366; in experiment [11], -0.2; in experiment [16] it was -0.134; in experiment [17], -0.003; in [18], 1.04. For the same molecule, the values for the composite z-score in [19] and in experiment [20] were 1.39 and -0.872, respectively. Besides, the z-score in experiment [7] was 0.453; in experiment [10] it was 0.185 (inactive); in experiment [12] it was -4.19 (inactive); in experiment [13], -0.71 (inactive); in experiment [14] it was 0.848 (inactive); in [15] it was 1.34 (inactive).
For the molecule `C=CC[C@@H]1C=C[C@H](ON=C(C)CCN2CCc3nc(CC)c(CC)cc3C2)[C@@H](CO)O1`, the composite z-score is 0.242 in [1]; -0.202 in [2]; -0.191 in experiment [3]; -1.5 in experiment [4]; 1.3 in [5]; 0.466 in experiment [6]. The composite z-score in [8] turned out to be 1.48; in experiment [9], 0.0749; in experiment [11] it was 0.255; in [16] it was 0.372; in [17], 0.0785; in experiment [18] it was 0.97. For the same molecule, the composite z-score turned out to be 1.12 in experiment [19] and 1.85 in [20]. The z-score was 2.17 in [7]; 0.624 (inactive) in experiment [10]; -0.667 (inactive) in experiment [12]; 0.983 (inactive) in experiment [13]; 3.51 (inactive) in experiment [14]; 0.319 (inactive) in experiment [15].
For the molecule `CCN1C(=O)[C@H]2[C@H]3[C@H](O)[C@H](O)CC(=NOCc4ccccc4)[C@H]3CC[C@H]2C1=O`, the composite z-score in experiment [1] was -0.364; in experiment [2], 0.359; in experiment [3], 0.155; in [4], 0.443; in experiment [5] it was 0.213; in experiment [6] it was 0.22. Also, the composite z-score is 0.228 in [8]; -0.077 in [9]; -0.0887 in [11]; 0.201 in [16]; -0.189 in [17]; 0.171 in experiment [18]. Also, the composite z-score in experiment [19] is 0.46; in experiment [20], 0.109. In addition, the z-score is -0.442 in experiment [7]; 0.243 (inactive) in [10]; 0.856 (inactive) in [12]; -0.784 (inactive) in experiment [13]; 0.25 (inactive) in experiment [14]; -0.332 (inactive) in experiment [15].
